Test systems include NCI-H23 lung; NCI-H226 lung; NCI-H322M lung; HOP-62 NSCLC; NCI-H460 lung; NCI-H522 lung; A549/ATCC NSCLC; 786-0 renal; COLO 205 colon; DU-145 prostate; K-562 leukemia; MALME-3M melanoma; MDA-MB-231 breast; RXF 393 renal; SF-268 CNS; SF-295 CNS; SF-539 CNS; UACC-257 melanoma; M14 melanoma.
Common to all, as to assay: NCI-60 one-dose screen, 48 h (100 = growth as untreated, 0 = no growth, -100 = all killed)
What all share (conditions): 10 µM unless noted

SMILES strings stand for the structures. Compounds without any hit were thinned out: in the full panel of roughly 83,000, 20% have a hit.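 A percent growth of 40 corresponds to 60% growth inhibition; 0 means no net growth; -100 means all cells died. Active threshold: below 10.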 Values without a mark were called inactive. Active and inactive are the calls of the source.

With `CN(C)CCn1c2ccccc2c2nc3cc(C(F)(F)F)ccc3nc21`, the growth was 34.6% in the test on NCI-H23 lung; 53.2% in the test on NCI-H226 lung; 40.3% in the test with NCI-H322M lung; 38.8% in the test on HOP-62 NSCLC; 8.31% (active) with NCI-H460 lung; 30.7% in the test on NCI-H522 lung. The growth with A549/ATCC NSCLC was 21.7%; with 786-0 renal it was 32.9%; in the test on COLO 205 colon it was 14%; in the test with DU-145 prostate it was 31.4%; in the test on K-562 leukemia, 19.3%; with MALME-3M melanoma, 25.9%. Further, the growth was 37.2% with MDA-MB-231 breast; 42.7% in the test with RXF 393 renal; 52.4% with SF-268 CNS; 27.9% in the test on SF-295 CNS; 26.3% with SF-539 CNS; 45.1% in the test with UACC-257 melanoma. Moreover, the growth in the test on M14 melanoma is 40.7%.

Take `COc1c(F)ccc(C(=O)Nc2ccc3nc(NC(=O)C4CCCN(S(=O)(=O)c5ccc(Br)c(F)c5)C4)sc3c2)c1F` (configuration not stated): the growth is 87.3% in the test with NCI-H23 lung; 80.8% with NCI-H226 lung; 94.5% in the test on NCI-H322M lung; 105% in the test with HOP-62 NSCLC; 84.1% in the test on NCI-H460 lung; 81.9% in the test with NCI-H522 lung. Besides, the growth in the test on A549/ATCC NSCLC is 73.7%; in the test with 786-0 renal, 52.7%; in the test with COLO 205 colon it was 81.8%; in the test on DU-145 prostate it was 102%; in the test on K-562 leukemia it was 62.5%; with MALME-3M melanoma, 95.6%. Moreover, the growth is 83.5% in the test with MDA-MB-231 breast; -1.15% (active) in the test with RXF 393 renal; 96.7% in the test with SF-268 CNS; 72.5% with SF-295 CNS; 64.5% with SF-539 CNS; 80.7% in the test with UACC-257 melanoma. Further, in the test on M14 melanoma, the growth is 80.7%.

Consider `CNS(=O)(=O)c1ccc(Nc2ccc(C(F)(F)F)cc2)c(-c2cn(C)cn2)c1`, for which the growth with NCI-H23 lung was 72.9%; in the test on NCI-H226 lung it was 48.8%; with NCI-H322M lung it was 59.1%; in the test with HOP-62 NSCLC, 95.3%; in the test on NCI-H460 lung, 33.7%; in the test with NCI-H522 lung, 36.5%. Moreover, the growth is 37.1% with A549/ATCC NSCLC; 61.2% in the test on 786-0 renal; 53.1% in the test with COLO 205 colon; 62.3% with DU-145 prostate; 21.5% with K-562 leukemia; 68.1% in the test on MALME-3M melanoma. For the same compound, the growth with MDA-MB-231 breast is 60.3%; in the test on RXF 393 renal, 52.1%; with SF-268 CNS it was 41.5%; with SF-295 CNS, 43.7%; in the test on SF-539 CNS, 64.4%; in the test on UACC-257 melanoma it was 64%. Further, the growth in the test on M14 melanoma is 49.8%.

On to `Cc1ccc(S(=O)(=O)c2nc(S(=O)(=O)c3ccc(C)cc3)c(Cl)s2)cc1`, for which the growth with NCI-H23 lung was 36.8%; in the test with NCI-H226 lung, 1.5% (active); in the test on NCI-H322M lung, 89.7%; with HOP-62 NSCLC, 105%; in the test with NCI-H460 lung, 41.5%; in the test on NCI-H522 lung, -89.5% (active). Moreover, the growth is 92.8% in the test with A549/ATCC NSCLC; -49.6% (active) with 786-0 renal; -78.6% (active) in the test with COLO 205 colon; -22.5% (active) in the test on DU-145 prostate; 5.15% (active) in the test with K-562 leukemia; -90.4% (active) with MALME-3M melanoma. Also, the growth with MDA-MB-231 breast is -54.5% (active); in the test on RXF 393 renal, -76.9% (active); in the test with SF-268 CNS, 108%; with SF-295 CNS, 94%; in the test on SF-539 CNS it was -62% (active); with UACC-257 melanoma, 67.2%. Besides, the growth with M14 melanoma was 23.7%.

Take `COc1ccc2[nH]c(O)c(N=NC(=O)Cn3c(-c4ccccc4)nc4cc(C)ccc43)c2c1`: the growth in the test on NCI-H23 lung is 13.4%; with NCI-H226 lung it was 11.7%; with NCI-H322M lung, 49.5%; with HOP-62 NSCLC, 47.9%; in the test with NCI-H460 lung, 44.3%; with NCI-H522 lung it was 57%. Moreover, the growth was 15.3% with A549/ATCC NSCLC; 4.55% (active) with 786-0 renal; 64.5% in the test with COLO 205 colon; 38.2% in the test on DU-145 prostate; 12.3% in the test with K-562 leukemia; -48% (active) with MALME-3M melanoma. Besides, the growth is -26.3% (active) in the test on MDA-MB-231 breast; -35.6% (active) in the test on RXF 393 renal; 38.5% in the test with SF-268 CNS; 44.9% in the test with SF-295 CNS; -28.1% (active) in the test on SF-539 CNS; 21.7% in the test with UACC-257 melanoma. In addition, the growth in the test with M14 melanoma is 9.19% (active).

Consider `Cc1ccc(S(=O)(=O)c2nc(S(=O)(=O)c3ccc(C)cc3)c(N3CCC(O)CC3)s2)cc1`, for which the growth is 62.5% with NCI-H23 lung; 84.6% with NCI-H226 lung; 77.3% in the test on NCI-H322M lung; 97.5% with HOP-62 NSCLC; 46.2% with NCI-H460 lung; 19.7% with NCI-H522 lung. Further, the growth is 62.1% with A549/ATCC NSCLC; 77.1% in the test with 786-0 renal; 98% in the test with COLO 205 colon; 70% in the test with DU-145 prostate; 29% in the test with K-562 leukemia; 92.2% in the test with MALME-3M melanoma. Moreover, the growth in the test with MDA-MB-231 breast was 71.8%; in the test on RXF 393 renal it was 33.6%; with SF-268 CNS, 70.3%; with SF-295 CNS it was 96.6%; in the test with SF-539 CNS it was 73.7%; with UACC-257 melanoma, 81.6%. Also, in the test on M14 melanoma, the growth is 71.2%.

As for `O=C(Cn1c(/C=C/c2ccccc2)nc2ccccc2c1=O)Nc1ccccc1`, the growth in the test with NCI-H23 lung was 90.2%; in the test with NCI-H226 lung, 60%; in the test with NCI-H322M lung, 87.5%; in the test on HOP-62 NSCLC it was 57.5%; in the test on NCI-H460 lung, 43.2%; in the test on NCI-H522 lung, 57.2%. Also, the growth is 38.2% in the test with A549/ATCC NSCLC; 1.52% (active) in the test on 786-0 renal; 79.3% in the test with COLO 205 colon; 74.8% in the test on DU-145 prostate; 93.2% with K-562 leukemia; 69.9% in the test on MALME-3M melanoma. Besides, the growth in the test on MDA-MB-231 breast was 24.8%; with RXF 393 renal, 8.81% (active); in the test with SF-268 CNS it was 91.4%; in the test with SF-295 CNS it was 70.7%; in the test with SF-539 CNS it was 70.2%; in the test with UACC-257 melanoma, 104%. The growth in the test with M14 melanoma is 102%.

For `O=C(Cn1c2c(sc1=O)[C@H]1[C@@H](O)[C@@H](O)[C@H](O)[C@@H]1CS2)N1CCOCC1`, the growth with NCI-H23 lung is 105%; with NCI-H226 lung, 101%; in the test with NCI-H322M lung, 107%; in the test on HOP-62 NSCLC it was 92.7%; in the test on NCI-H460 lung it was 106%; in the test with NCI-H522 lung it was 91.7%. Also, the growth was 106% with A549/ATCC NSCLC; 98.7% in the test with 786-0 renal; 116% in the test on COLO 205 colon; 112% in the test with DU-145 prostate; 106% in the test with K-562 leukemia; 98.8% in the test on MALME-3M melanoma. In addition, the growth is 106% in the test with MDA-MB-231 breast; 117% with RXF 393 renal; 97.7% in the test with SF-268 CNS; 105% in the test on SF-295 CNS; 96.8% in the test with SF-539 CNS; 110% in the test on UACC-257 melanoma. The growth in the test with M14 melanoma was 112%.

The values above are taken from PubChem BioAssay (NCI).
